Data on 46 molecules can be found in PubChem BioAssay AID1259418 (Broad Institute, 2018).

Hit rate of the full screen: of about 3,400 compounds, about 840 (25%) were called active. Inconclusive results (about 11%) are left out.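 Rule for the calls: active = fitted half-maximal concentration of signal decrease at or below twice the sample's top tested concentration; inconclusive = flat curve between -70 and -30 percent, or poor fit; inactive = flat within 30 percent, signal rise, or potency above limit.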 Only a sample is shown. Measured potencies and affinities stand elsewhere.

The test can be described thus: T. gondii growth inhibition with IFN-gamma, dose response, cell-based, ME49Luc, HeLa, luciferase, 72 h (AID 1259418). As to conditions: T. gondii ME49Luc in IFN-y HeLa, hits give low values, -100% = high-dose IFN-γ control wells; at 19.5 µM unless noted.
`CCOc1ccccc1-c1nc(CN2CCc3c(sc4c3CCCC4)C2c2ccccc2)c(C)o1` (stereo unspecified): the max activity is 19.5% (inactive).

Consider `CC1=CCC=CC1C(=O)Nc1ccc2c(c1)CCC(=O)N2C` (stereo unspecified), for which the max activity was 56.7% (inactive).

`Cc1ccc(-c2coc(-c3ccc(NC(=O)Nc4ccccc4)cc3)n2)cc1`: the max activity is -15.8% (inactive).

As to `Cc1ccc(-c2coc(-c3ccc(NC(=O)COc4ccc(F)cc4)cc3)n2)c(C)c1`, the max activity was 10.4% [at 0.35 µM] (inactive).

In the case of `COCCCNC1=NCCNC12CCN(S(=O)(=O)c1cc(C)cc(C)c1)CC2`, the max activity is 11.6% [at 10 µM] (inactive).

Turning to `Cc1cc(C)cc(S(=O)(=O)N2CCC3(CC2)NCCN=C3NCc2cccc(F)c2)c1`, the max activity is -38.9% (inactive).

For the molecule `Cc1nc(-c2ccc(F)cc2)sc1-c1ccc(SCc2ccc(Cl)c(Cl)c2)nn1`, the max activity was 7.38% [at 2.6 µM] (inactive).

In the case of `COc1cc(NC(=O)CN2CCC3(CC2)N=C(c2ccc(F)cc2)C(=O)N3)cc(OC)c1`, the max activity is 16.7% [at 10 µM] (inactive).

Take `O=C(COc1ccc(Br)cc1)Nc1cncc(-c2nc3ccccc3o2)c1`: the max activity is 8.52% [at 0.16 µM] (inactive).

Take `COc1cccc(S(=O)(=O)N2CCCCN3[C@H](CO)[C@@H](c4ccc(C#CCC(C)C)cc4)[C@@H]3C2)c1`: the max activity is 106% (inactive).

On to `O=S(=O)(c1ccccc1)N1CCCCN2[C@H](C1)[C@H](c1ccc(C#CC3CCCC3)cc1)[C@@H]2CO`, for which the max activity was 27.4% [at 5 µM] (inactive).

As to `COc1cccc(S(=O)(=O)N2CCCCN3[C@H](C2)[C@@H](c2ccc(C#CCC(C)C)cc2)[C@@H]3CO)c1`, the max activity is 100% [at 0.08 µM] (inactive).

`COc1cc(C(=O)N2CCC3(CC2)Nc2cc(F)ccc2-n2cccc23)cc(OC)c1OC`: the max activity was 5.03% [at 0.68 µM] (inactive).

In the case of `COc1cccc(NC(=O)Nc2ccc(-c3nc(-c4ccc(C)cc4)co3)cc2)c1`, the max activity is 21.2% [at 0.16 µM] (inactive).

`Cc1oc(-c2cccc(Cl)c2)nc1CN1CCN(C(=O)Nc2ccccc2C(F)(F)F)CC1`: the max activity is -9.46% [at 2.6 µM] (inactive).

With `Cc1cccc(NC(=O)N2CCN(Cc3nc(-c4cccc(Cl)c4)oc3C)CC2)c1C`, the max activity is 13.9% [at 5 µM] (inactive).

Regarding `Cc1cc(C)cc(NC(=O)N2CCN(Cc3nc(-c4cccc(Cl)c4)oc3C)CC2)c1`, the max activity is 11% [at 1.35 µM] (inactive).

On to `COc1ccc(NC(=O)N2CCN(Cc3nc(-c4cccc(Cl)c4)oc3C)CC2)cc1OC`, for which the max activity was -22.8% (inactive).

For `Cc1oc(-c2cccc(Cl)c2)nc1CN1CCN(C(=O)Nc2ccccc2)CC1`, the max activity is -19.4% (inactive).

`CCc1ccc(NC(=O)N2CCN(Cc3nc(-c4cccc(Cl)c4)oc3C)CC2)cc1`: the max activity was -13.8% (inactive).

As to `COc1ccc(-c2nc(Cn3c(=O)c4c(C)cc(C)nc4n(-c4ccccc4)c3=O)c(C)o2)c(OC)c1`, the max activity is 5.72% [at 2.6 µM] (inactive).

`CCc1ccccc1Nc1ncnc2c1cnn2-c1ccccc1`: the max activity was 13.8% [at 10 µM] (inactive).

On to `COc1ccc(Cl)cc1S(=O)(=O)Nc1ccc(-c2nc(-c3ccc(C)c(C)c3)co2)cc1`, for which the max activity is 41.1% [at 10 µM] (inactive).

Turning to `CN1c2ccc(Br)cc2[C@H]2[C@H](CCN2S(=O)(=O)c2ccccc2F)[C@H]1CO`, the max activity is 25% [at 9 µM] (inactive).

On to `CN1c2ccc(-c3ccc(C#N)cc3)cc2[C@H]2[C@H](CCN2S(=O)(=O)c2ccc(F)cc2)[C@H]1CO`, for which the max activity is 42.2% [at 10 µM] (inactive).

As for `COc1ccc(C#Cc2ccc3c(c2)[C@H]2[C@H](CCN2S(=O)(=O)c2ccccc2C)[C@H](CO)N3C)cc1`, the max activity was 22.1% [at 10 µM] (inactive).

For the molecule `COc1ccc2c(c1)NC1(CCN(C(=O)c3ccccc3C)CC1)c1cccn1-2`, the max activity is 9.16% [at 0.68 µM] (inactive).

For `CCc1cccc(NC(=O)COc2nc(C)nc3ccccc23)c1`, the max activity is 15.1% [at 0.16 µM] (inactive).

In the case of `CCOc1ccc(-c2nc3c(s2)CN(S(=O)(=O)c2ccc(CC)cc2)CC3)cc1`, the max activity is 33% (inactive).

In the case of `CCc1ccc(S(=O)(=O)N2CCC3(CCC(C(=O)N4CCCC4)O3)CC2)cc1` (stereo unspecified), the max activity was 19.6% (inactive).

For the molecule `Cc1ccc(-c2coc(-c3ccc(NC(=O)c4ccc(Br)o4)cc3)n2)c(C)c1`, the max activity is 29% [at 0.68 µM] (inactive).

Consider `COc1ccc(CCC(=O)N2CCC(C(=O)NCCc3csc(-c4ccccc4)n3)CC2)cc1`, for which the max activity was 22% [at 10 µM] (inactive).

Regarding `COc1ccc(-c2cnc3n2CCNC32CCN(C(=O)N3CCOCC3)CC2)cc1`, the max activity was 31.8% (inactive).

`Cc1oc(-c2cccc(Cl)c2)nc1Cn1nnc(-c2nc(-c3ccccc3)no2)c1C`: the max activity is 25.3% (inactive).

`CCCCNc1nc(-c2ccc(Cl)cc2)nc2ccccc12`: the max activity was 12.4% [at 0.68 µM] (inactive).

As for `COc1ccc(-c2nc(NCCN3CCC(C)CC3)c3ccccc3n2)cc1`, the max activity is 14.8% (inactive).

In the case of `CC(C)CCNc1nc(-c2ccc(Cl)cc2)nc2ccccc12`, the max activity was -13.6% [at 0.35 µM] (inactive).

Regarding `COc1ccc(-c2nc(NCC3CCN(Cc4ccccc4Cl)CC3)c3ccccc3n2)cc1`, the max activity was -15.1% [at 10 µM] (inactive).

Turning to `COc1ccc2[nH]cc(CCNC(=O)c3cc(-c4ccccn4)nc4ccccc34)c2c1`, the max activity was -12.8% [at 5 µM] (inactive).

For `Cc1ccc(-c2coc(-c3ccc(NS(=O)(=O)c4ccc(Cl)cc4)cc3)n2)cc1C`, the max activity is 40.5% [at 2.6 µM] (inactive).

Consider `Cc1ccc(NC(=O)COc2nc(C)nc3ccccc23)c(Cl)c1`, for which the max activity was 15.5% [at 0.68 µM] (inactive).

Regarding `COc1cc(OC)cc(-c2noc(-c3nnn(Cc4nc(-c5cccc(C)c5)oc4C)c3C)n2)c1`, the max activity was -7.99% [at 0.16 µM] (inactive).

Take `Cc1ccc(NC(=O)Nc2ccc(-c3nc(-c4ccc(C)cc4)co3)cc2)cc1`: the max activity is 24% [at 5 µM] (inactive).

As to `CCc1cccc(-n2nnc(C(=O)N3CCC(N4CCCCC4)CC3)c2-c2cccnc2)c1`, the max activity is 25.9% [at 0.68 µM] (inactive).

On to `COCC(=O)N1CCC2(CC1)CC1(CCN(CC(C)C)CC1)C(=O)N2C`, for which the max activity was 34.4% (inactive).

For the molecule `O=C1CC(c2ccncc2)C2(CCN(Cc3nccs3)CC2)N1` (stereo unspecified), the max activity was 22.8% (inactive).
